Molecules are shown by their SMILES. The campaign covered roughly 310,000 compounds. About 14,000 (4.5%) showed an effect of 50% or more. The effect is printed as a negative number. The entries come from a sample that favours strong results as a whole.
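Note: peak tail current of the secondary pulse compared with the same well before compound.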

For the assay, the target named is human ether-à-go-go-related gene (hERG) potassium channel (human, UniProt Q12809). The assay is described as follows: primary screen, population patch clamp on CHO cells stably expressing hERG; higher = less effect of the substance.
Sequence of human ether-à-go-go-related gene (hERG) potassium channel (Q12809 whole entry, looked up): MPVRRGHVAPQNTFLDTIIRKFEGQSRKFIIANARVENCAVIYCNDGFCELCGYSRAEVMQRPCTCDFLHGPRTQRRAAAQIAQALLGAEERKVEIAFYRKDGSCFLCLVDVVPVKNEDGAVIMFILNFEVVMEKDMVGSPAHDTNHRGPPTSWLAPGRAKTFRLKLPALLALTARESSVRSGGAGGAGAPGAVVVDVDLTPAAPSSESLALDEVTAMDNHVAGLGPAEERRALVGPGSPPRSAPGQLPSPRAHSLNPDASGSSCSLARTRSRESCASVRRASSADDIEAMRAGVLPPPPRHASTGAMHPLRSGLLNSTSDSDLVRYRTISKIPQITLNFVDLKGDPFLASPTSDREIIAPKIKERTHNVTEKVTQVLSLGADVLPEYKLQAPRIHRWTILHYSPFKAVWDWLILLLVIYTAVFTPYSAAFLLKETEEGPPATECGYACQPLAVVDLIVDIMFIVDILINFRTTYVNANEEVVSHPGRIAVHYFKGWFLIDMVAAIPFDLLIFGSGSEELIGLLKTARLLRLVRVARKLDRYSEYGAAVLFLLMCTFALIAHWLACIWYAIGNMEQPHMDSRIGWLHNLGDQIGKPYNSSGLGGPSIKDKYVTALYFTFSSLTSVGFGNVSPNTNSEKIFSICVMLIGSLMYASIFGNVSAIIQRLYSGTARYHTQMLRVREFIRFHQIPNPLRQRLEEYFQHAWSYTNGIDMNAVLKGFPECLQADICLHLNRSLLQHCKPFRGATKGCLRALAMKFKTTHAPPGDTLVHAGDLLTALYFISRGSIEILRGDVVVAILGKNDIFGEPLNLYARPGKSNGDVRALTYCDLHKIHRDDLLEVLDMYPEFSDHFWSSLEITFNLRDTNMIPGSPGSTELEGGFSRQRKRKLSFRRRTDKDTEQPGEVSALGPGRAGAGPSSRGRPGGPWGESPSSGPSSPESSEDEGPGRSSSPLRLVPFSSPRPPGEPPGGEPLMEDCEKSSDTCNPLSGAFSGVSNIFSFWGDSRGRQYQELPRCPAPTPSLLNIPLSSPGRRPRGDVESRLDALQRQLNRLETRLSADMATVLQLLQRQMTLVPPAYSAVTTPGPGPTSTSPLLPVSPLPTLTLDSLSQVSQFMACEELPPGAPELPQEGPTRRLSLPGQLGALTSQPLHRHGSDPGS
As for `CCC(Cc1ccccc1)NC(=O)/C=C/c1ccco1` (stereo not shown), the “hERG current change (%, negative = inhibition) at 10uM” value was 9.2%. For `O=C(CCN1C(=O)COc2ccccc21)NCCN1CCN(c2ccccc2F)CC1` the value was -33.5%. For `Cc1ccc(C)c(N2CCN(CCCNC(=O)Cn3cccc3C(=O)c3ccccc3)CC2)c1`, the “hERG current change (%, negative = inhibition) at 10uM” value is recorded as -87.2%. Consider `COc1ccc(CCNC(=O)CN2CCN(c3cccc(C(F)(F)F)c3)CC2)cc1`, for which the “hERG current change (%, negative = inhibition) at 10uM” value is on record as -46.3%. In the case of `Cc1oc2ccccc2c1CNC(=O)N(C)C` it was 14.2%; in that of `Cc1cccn2c(=O)c3cc(C(=O)NC4CCCCC4)c(=N)n(Cc4ccc(F)cc4)c3nc12`, -77.1%; in that of `O=C(CNC(=O)c1sc2ccccc2c1Cl)OCc1ccccc1`, 3.28%.

With `CCC(CC)C(=O)Nc1nnc(S(=O)(=O)N2CCc3ccccc32)s1`, the “hERG current change (%, negative = inhibition) at 10uM” value is recorded as 17.9%. Take `O=C(CC1CCCC1)Nc1cc(S(=O)(=O)N2CCOCC2)ccc1O`: the “hERG current change (%, negative = inhibition) at 10uM” value turned out to be 4.05%. For `CCN(CC)c1ccc(NC(=O)Cn2cc3c(n2)CCC(C)C3)c(C)c1` (stereo not shown) the value was -3.35%. In the case of `CC(C(=O)OCC(=O)Nc1ccc(S(=O)(=O)N2CCCCC2)cc1)N1C(=O)c2ccccc2C1=O` (stereo not shown) it was -16.4%; in that of `Nc1ncc([N+](=O)[O-])cc1S(=O)(=O)c1ccccc1`, 8.32%. For `O=C(COC(=O)C(Cc1ccccc1)NC(=O)c1ccccc1)c1ccccc1` (stereo not shown) the value was -1.84%; for `COc1cc(C(=O)Nc2ccccc2N2CCN(S(C)(=O)=O)CC2)cc(OC)c1OC`, -29.9%; for `COc1cc2c(cc1NC(=O)c1cc(-c3cccnc3)nc3ccc(C)cc13)oc1ccccc12`, 8.86%. With `CCCCN(CCCC)CCNC(=O)c1cn(C)c2ccc(S(=O)(=O)N(C)C3CCCCC3)cc2c1=O`, the “hERG current change (%, negative = inhibition) at 10uM” value is -76.7%. In the case of `O=C(CN(Cc1ccc(Cl)cc1)C(=O)c1csnn1)NCc1ccccc1` it was -56.7%.

Regarding `CC(C)C(NC(=O)c1ccccc1NC(=O)c1ccco1)C(=O)O` (stereo not shown), the “hERG current change (%, negative = inhibition) at 10uM” value amounted to -14.1%.

`Cc1cc2ncn(C(=O)N3CCCCC3)c2cc1C`: the “hERG current change (%, negative = inhibition) at 10uM” value is 3.24%. For `CCc1ccc(NC(=O)CNCc2ccc(OC)c(OC)c2)cc1.O=C(O)C(=O)O` the value was -21.3%; for `COc1cccc(NC(=O)Cn2c(=O)n(CCC(=O)NC3CCN(Cc4ccccc4)CC3)c(=O)c3ccccc32)c1`, -57.6%; for `COP(=O)(OC)C(Nc1ccccn1)c1ccccc1` (stereo not shown), 26.6%.

(Values after PMC4336329 (PLoS ONE, 2015).)
